# Source: PubChem BioAssay
# PME-1 primary: blocks human protein phosphatase methylesterase 1. Q9Y570. recombinant PME-1, FP-Rh probe fluorescence polarization. inhibition, % at 5.9 µM. 320,000 compounds, 0.53% hits. AID 2130;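 active = inhibition above the campaign mean of all compounds plus 3 SD, cut at about 26% in these data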;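 also: competitive labeling of PME-1 active site by serine hydrolase directed probe; 0% = PME-1 with DMSO and 100% = wells lacking PME-1 enzyme; inhibitors block probe labeling so polarization falls and inhibition rises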
# SIAE inh: human SIAE inhibition, primary screen; Q9HAT2; SIAE FP-Rh probe binding, fluorescence polarization; inhibition, % at 9.66 µM; 370,000 compounds, 0.69% hits; AID 1053197;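 active = inhibition above a cutoff: mean of compounds within the control limits plus 3 SD of those, cut at about 17% in these data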;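 also: 0% = plate median of compound wells and 100% = probe without SIAE protein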
# PAD4 inh: inhibitors of human PAD4. AID 485272. recombinant PAD4, RCA probe fluorescence polarization. inhibition, % at 6.36 µM. 330,000 compounds, 0.41% hits. Q9UM07;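 active = percent inhibition above a cutoff equal to the mean of all tested compounds plus 3 SD, cut at about 15% in these data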;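 also: 0% = PAD4 with RCA probe and DMSO and 100% = probe without PAD4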
# PRMT1 inh: inhibitors of human PRMT1; recombinant PRMT1, activity-based probe fluorescence polarization; inhibition, % at 2.79 µM; 370,000 compounds, 1.3% hits; AID 652257;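 active = inhibition above about 21% made by adding two undisclosed values, limit read from the data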
# Target sequence (Q99873 whole entry, looked up): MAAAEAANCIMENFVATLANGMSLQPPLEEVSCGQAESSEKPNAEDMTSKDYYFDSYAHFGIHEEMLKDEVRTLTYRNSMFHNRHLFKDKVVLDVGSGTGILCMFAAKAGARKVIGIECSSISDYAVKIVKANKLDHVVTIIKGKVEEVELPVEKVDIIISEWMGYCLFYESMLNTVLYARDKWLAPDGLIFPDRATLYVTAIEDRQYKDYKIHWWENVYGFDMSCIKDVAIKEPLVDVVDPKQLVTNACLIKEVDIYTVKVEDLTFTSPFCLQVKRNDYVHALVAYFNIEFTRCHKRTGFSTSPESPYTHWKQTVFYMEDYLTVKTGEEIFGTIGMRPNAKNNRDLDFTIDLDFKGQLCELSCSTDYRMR
# Fam108B inh: counter-screen for RBBP9 inhibitors: inhibitors of mouse Fam108B; recombinant Fam108B, FP-Rh probe fluorescence polarization; inhibition, % at 9.51 µM; 300,000 compounds, 0.33% hits;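 active = inhibition above the screen mean inhibition plus 3 SD, computed separately per campaign, cut at about 18% in these data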;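 also: inhibitors lower polarization as less probe binds the enzyme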
# TCR-CD3 inh: inhibitors of human TCR-CD3 interaction. TAMRA-labeled TCR probe fluorescence, biochemical. 360,000 compounds, 0.37% hits. inhibition, % at 9.4 µM;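 also: recombinant mutant TCR 2C K166C tagged with TAMRA read by polarization; 0% = receptor in buffer alone and 100% = receptor with positive control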
# BSA TAMRA ctr: BSA probe counter-screen for TCR-CD3 inhibitors | shares compounds with TCR-CD3 inh | TAMRA-labeled BSA probe fluorescence counterscreen | inhibition, % at 9.4 µM | 1,200 compounds, 10% hits; in the data active = inhibition above about 23%;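 also: 0% = buffer low control and 100% = reference high control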
# TCR-CD3 conf: confirmation of human TCR-CD3 interaction inhibitors | shares compounds with TCR-CD3 inh | inhibition, % at 9.4 µM | 1,200 compounds, 48% hits | TAMRA-labeled TCR probe fluorescence binding assay
# * hit, by the source's call; · = not tested or not shown. Rows were chosen to be rich in hits. Some 2.6% of all compounds tested hit in one or more screens of this group. Rule as the data show it, unless noted: active = inhibition above about 19%; inactive = the rest.
SMILES,PME-1 primary,SIAE inh,PAD4 inh,PRMT1 inh,Fam108B inh,TCR-CD3 inh,BSA TAMRA ctr,TCR-CD3 conf
CCCCOc1ccc(C(=O)NC2CCCCN(Cc3cccc(Cl)c3)C2=O)cc1 (stereo not given),·,-2,·,1,·,·,·,·
CCCOc1ccc(C(=O)NNC(=S)NC(=O)c2ccco2)cc1,0,2,-1,1,4,20*,-13,14
O=C(O)CCC(=O)Nc1ccc(F)cc1,-12,4,-3,2,-8,3,·,·
Cc1cccc(NC(=O)CSc2ncnc3sc4c(c23)CCCC4)c1,·,-1,·,-8,·,·,·,·
CN(C)c1ccc(NC(=O)Nc2ccc3c(c2)c(=O)n(C)n3Cc2ccccc2)cc1,·,5,·,13,·,2,·,·
Cn1c(NCCc2ccccc2)cc(=O)n(C)c1=O,3,4,0,1,8,-9,·,·
CC(=O)c1nc(N2C(=O)CC(Cc3ccc(C)cc3)C2=O)sc1C (stereo not given),-6,-3,-6,3,-12,56*,-2,4
CCOc1cc(/C=N\NC(=O)c2ccc(NC(=O)C(C)(C)C)cc2)ccc1OC(=O)c1cccc(C)c1,-38,-32,1,-3,-40,62*,36*,82*
Cc1[nH]n(-c2ccccc2)c(=O)c1N=Nc1ccccc1O,·,-6,·,2,·,28*,-4,20*
O=C(N/N=C/c1cccnc1)c1cc(O)c(O)c(O)c1,-8,1,0,14,-8,32*,-6,20*
COc1cc(Br)cc2cc(C(=O)N3CCN(C(=O)c4ccco4)CC3)c(=O)oc12,5,7,1,-2,-3,20*,3,19*
COCCCN1C(=O)[C@H](CC(=O)NCC23CC4CC(CC(C4)C2)C3)[C@]2(C(=O)OC)CCCCC=C12,·,1,·,-1,·,·,·,·
CC(=O)Nc1ccc(NC(=O)CNC(=O)c2sc3ccccc3c2Cl)cc1,-9,-10,-8,-1,-19,-7,·,·
CCCCCCCCN1C(=O)[C@@H](CC(=O)N2CCN(C(=O)OCC)CC2)C[C@@]2(C(=O)OC)C1=C[C@H](C(C)C)O[C@@H]2C1CC1,·,8,·,1,·,·,·,·
Oc1ccccc1-c1nc(/C=C/c2ccccc2)nn1-c1ccccc1,-9,-6,2,0,-4,-5,·,·
Cc1nonc1NC(=O)CSc1nc(C23CC4CC(CC(C4)C2)C3)nc2ccccc12,-9,-7,0,-1,-65,20*,4,9
COc1ccc(OC)c(S(=O)(=O)N2CCCC(c3noc(-c4ccc(C)cc4)n3)C2)c1 (stereo not given),·,3,·,-4,·,·,·,·
COc1cccc(C(=O)NNC(=O)c2ccc3ccccc3c2O)c1,3,1,4,11,-1,40*,-7,36*
Cc1cccc(/C=N/NC(=O)c2ccc3c(c2)OCCO3)c1O,-21,1,1,6,4,19*,-12,15
COc1cc(/C=C2\CC/C(=C\c3cc(OC)c(O)c(OC)c3)C2=O)cc(OC)c1O,-7,-43,-4,27*,-6,38*,-26,41*
C[C@H](CO)N1C[C@H](C)[C@@H](CN(C)C(=O)Nc2ccc(C(F)(F)F)cc2)Oc2ccc(NC(=O)Nc3ccc(C(F)(F)F)cc3)cc2C1=O,·,-110,-4,2,·,76*,25*,48*
Cc1ccc(Nc2nc(N)c([N+](=O)[O-])c(NCc3ccccc3)n2)cc1,3,4,1,-1,-1,4,·,·
Nc1[nH]c(C(=O)c2ccc(Br)cc2)c(-c2ccc(Cl)cc2Cl)c1C(=O)NCCc1c[nH]c2ccccc12,·,13,·,-1,·,-11,·,·
O=C(CN1CCc2onc(-c3ccc(-n4cc(-c5ccccc5)nn4)cc3)c2C1=O)N1CCOCC1,·,4,·,15,·,·,·,·
CCc1cccc(N=c2c([N+](=O)[O-])nn(-c3ccc4c(c3)OCCO4)n2O)c1,8,-2,-3,-1,1,8,·,·
CCc1ccc(NC(=O)NNC(=O)c2ccc3ccccc3c2O)cc1,·,15,·,4,·,22*,6,29*
Cc1ccccc1NC(=O)c1c(C)[nH]c(=S)c(C#N)c1-c1ccc(Cl)cc1,-10,7,-8,13,-2,1,·,·
